Rows were chosen to be rich in hits. Some 2.4% of all compounds tested hit in one or more screens of this group.
D2 ag-1 = activates the human D2 dopamine receptor | actives 0.084% (n = 360,000) | AID 624465 | activation, % (test concentration not listed) | DiscoveRx PathHunter D2 beta-arrestin, luminescence, 90 min; 100% = 57 uM dopamine signal | P14416; in the data active = activation above about 40%; inconclusive = between about 15% and that limit
Target sequence (P14416 whole entry, looked up): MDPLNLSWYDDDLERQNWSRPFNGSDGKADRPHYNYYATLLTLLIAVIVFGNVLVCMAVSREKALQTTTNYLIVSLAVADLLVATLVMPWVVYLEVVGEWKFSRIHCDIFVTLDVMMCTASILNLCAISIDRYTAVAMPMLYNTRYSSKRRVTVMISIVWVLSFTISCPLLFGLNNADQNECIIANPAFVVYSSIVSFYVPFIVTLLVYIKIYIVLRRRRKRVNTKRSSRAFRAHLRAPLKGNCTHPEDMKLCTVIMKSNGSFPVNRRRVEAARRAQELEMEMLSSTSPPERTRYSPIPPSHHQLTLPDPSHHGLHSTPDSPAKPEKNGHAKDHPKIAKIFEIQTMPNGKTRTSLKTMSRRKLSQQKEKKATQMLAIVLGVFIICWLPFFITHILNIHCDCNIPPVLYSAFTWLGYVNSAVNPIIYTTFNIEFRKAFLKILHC
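Agonist mode: compounds alone added to overnight-plated D2 PathHunter cells for 90 min at 37 C, with 57 uM final dopamine (EC100) defining full response. Beta-arrestin recruitment detected by chemiluminescent reagent, read after 1 h at ambient temperature.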
D2 PAM-1 = potentiates the human D2 dopamine receptor allosterically. P14416. DiscoveRx D2 beta-arrestin cells, luminescence, 90 min; 100% = 57 uM dopamine signal. potentiation, % (concentration not given with the values). actives 0.23% (n = 360,000). AID 624464; in the data active = potentiation above about 50%; inconclusive = mostly about 30% to 49%
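PathHunter beta-arrestin assay in DiscoveRx D2 cells. Compounds were added with an EC20 of dopamine (50 nM final) for 90 min at 37 deg C. Luminescence was read 1 h after detection reagent, with 57 uM dopamine as the EC100 control.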
D2 antag = antagonists of human D2 dopamine receptor. inhibition, % at 10 µM. HEK293 TREx D2 cells, calcium flux, dopamine EC80. actives 2% (n = 340,000); in the data active = inhibition above about 30%; inactive = below that, where a call was filed; also: 0% is about no effect
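Cells plated overnight at 30 C with tetracycline; no-wash calcium dye, 30–90 min RT; 10 s baseline; compound pinned; 180 s read; EC80 dopamine added; another 180 s read.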
D2 ag-2 = activates the human D2 dopamine receptor. actives 0.53% (n = 340,000). AID 485358. HEK293 T-REx D2 cells, calcium flux agonist mode. activation, % at 2 µM. P14416;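 active = activation over 3 SD above normal in the single-dose calcium agonist read, cut at about 30% in these data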; also: 0% is about no effect
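Tetracycline-induced HEK293 Trex cells with D2 receptor force-coupled to calcium signaling, plated overnight at 30 C and loaded with no-wash calcium dye. Calcium flux read kinetically for 180 s after compound addition; responses flag agonists.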
D2 PAM-2 = positively modulates the human D2 dopamine receptor allosterically. P14416. HEK293 T-REx D2, calcium flux, EC20 dopamine potentiation. potentiation, % at 10 µM. actives 0.34% (n = 340,000);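 active = potentiation over 3 SD above the plate norm, cut at about 30% in these data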; also: 0% is about no effect
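Tetracycline-induced Hek293 Trex D2 cells, force-coupled to calcium, loaded with no-wash calcium dye. Compound added with 180 s kinetic read for agonism, then EC20 dopamine and a further 180 s read for potentiation.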
* marks the source's active call; other numbers are inactive results; ? = inconclusive; · = no result given.

SMILES	D2 ag-1	D2 PAM-1	D2 antag	D2 ag-2	D2 PAM-2
Cn1ccnc1SCC(=O)Nc1ccc(Cl)cn1	-4	-9	31*	-1	-5
COc1ccccc1CNCC(=O)Nc1ccc(N2CCOCC2)cc1	-1	-4	3	33*	-14
COc1ccc(S(=O)(=O)N(CC(=O)NCc2ccncc2)c2ccc(C)cc2)cc1Br	-1	-4	33*	0	1
CN(CCC(=O)Nc1ccc2c(c1)OCO2)Cc1ccccc1	-1	-24	-26	1	-5
COc1ccc(S(=O)(=O)CCc2nc3ccccc3s2)cc1	-3	-2	59*	0	-3
CN(CCc1ccccn1)C1CCCN(S(=O)(=O)c2ccccc2)C1 (stereo not drawn)	-2	-29	-8	-1	-3
NC(=O)C1(N2CCCCC2)CCN(Cc2ccc(Br)cc2)CC1	-2	-18	37*	0	-25
CCCn1cc(S(=O)(=O)CC(=O)NC2CCCCC2)c2ccccc21	0	-24	51*	0	-12
Clc1ccc(OCCN2CCCCC2)c(Cl)c1	-2	-27	72*	0	-21
CCCCC(Sc1nc(N)c(NC(=O)c2ccc(OCC)cc2)c(=O)[nH]1)C(=O)O (stereo not drawn)	-2	-5	-7	0	31*
Cc1cccc(C(=O)O/N=C(\N)c2ccc(Br)cc2)c1	?	138*	-19	-2	-7
O=C(NCc1ccccc1)C1CCCN(S(=O)(=O)c2ccc(Br)cc2)C1 (stereo not drawn)	-3	-21	1	0	-1
Cc1[nH]c2ccc(C(=O)NCCCN3CCCCCC3)cc2c1C	2	-38	62*	1	-13
COc1ccc(Cl)cc1NC(=O)CN(C)C(=O)CCC(=O)c1cc(C)sc1C	-6	-13	62*	0	-21
CC(C)(C)NCC(O)(c1ccc(Cl)cc1)c1ccc(Cl)cc1	-1	-4	-2	0	-8
COc1ccc(OCCCN2CCc3ccccc3C2)cc1	-1	-26	72*	0	-13
O=C(Oc1ccc(-c2ccccc2)cc1)N1CCOCC1	1	-1	5	0	3
Cc1ccc(C)c(N2CCN(C(=O)Cn3c(=O)c4cccn4c4ccc(F)cc43)CC2)c1	·	·	·	0	3
CCOC(=O)c1ccc2c(c1)N(C)C(=O)c1ccccc1S2	-2	-3	-2	1	-1
Cc1c(-n2cc(C(=O)c3cc(F)ccc3O)cc(C#N)c2=O)c(=O)n(-c2ccccc2)n1C	-4	1	8	1	·
CCCCN(C(=O)C1CC(=O)N(c2ccc(C)cc2)C1)c1c(N)n(CCC)c(=O)[nH]c1=O (stereo not drawn)	-5	-26	38*	0	-6
COc1ccc(C)cc1NC(=O)CSc1nc2ccccc2nc1N1CC(C)OC(C)C1 (stereo not drawn)	-1	-2	38*	0	-1
Cc1cc2oc(=O)cc(CN3CCN(S(=O)(=O)c4ccc5c(c4)OCCO5)CC3)c2cc1C	-3	-4	0	-1	10
CC1CCCC(NC(=O)C2N(CCCN3CCCC3)C(=O)C3C(C(=O)Nc4ccc(Cl)cc4)C4C=CC32O4)C1C (stereo not drawn)	-1	-14	4	-2	12
COc1cc(C(=O)NC(=S)Nc2ccccc2N2CCCC2)cc(OC)c1OC	-4	-23	43*	-1	7
SMILES	D2 ag-1	D2 PAM-1	D2 antag	D2 ag-2	D2 PAM-2
CCC(C)c1ccc(NC(=S)N2CCN(c3ccccn3)CC2)cc1 (stereo not drawn)	3	2	20	30*	-5
COc1cccc(C#Cc2c(C=O)n(C)c3ccccc23)c1	-3	-4	-7	0	-18
C=CCc1ccccc1OCC(O)CN1CCN(c2ccccc2F)CC1 (stereo not drawn)	1	-37	66*	27	-26
CC(NC(=O)CN1C(=O)COc2ccc(Cl)cc21)c1ccccc1 (stereo not drawn)	·	·	·	-1	3
CCC(=O)N1c2ccccc2CC1C(=O)NCc1ccccc1C (stereo not drawn)	·	·	·	0	12
CC(=O)c1c(O)cc(=O)oc1-c1ccc(C)cc1	-6	-8	·	·	·
